Screening results deposited in PubChem BioAssay by National Center for Advancing Translational Sciences (NCATS).
gsp ag = qHTS for Agonist of gsp, the Etiologic Mutation Responsible for Fibrous Dysplasia/McCune-Albright Syndrome: qHTS; gsp mutant cells, cAMP HTRF, 30 min; Potency, µM (highest dose often 76.9 µM), inactives show top-dose activation (cAMP increase), most hits filed as activators; actives 0.13% (n = 340,000); active means well fitted activation curve with a large enough effect; inconclusive means small, poorly fitted or top-dose-only effect, or another doubt; inactive means no such curve, though single readings can be large or run the other way; cell line not stated here;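 further: phosphodiesterase inhibitor Ro 20-1724 added with compounds to block cAMP breakdown; potency means the concentration at half of the fitted maximal effect; nearly all actives have a fitted effect of over 60% in size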
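Cells stably selected in G418 were plated at 2000/well, grown 16-24 hr, then given compounds in DMSO with the PDE inhibitor […] (300 uM solution added) for 30 min at 37C; cAMP was read by HTRF.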
gsp antagonist = qHTS for Antagonists of gsp, the Etiologic Mutation Responsible for Fibrous Dysplasia/McCune-Albright Syndrome: qHTS | AID 624288, 2012 | gsp-mutant cells, cAMP HTRF, 30 min | actives 0.4% (n = 340,000) | Potency, µM (series often up to 76.9 µM), for inactives: at the top dose activity change, negative = inhibition, most hits filed as inhibitors; calls by dose curve; cell line not stated here;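 further: intracellular cAMP measured with PDE inhibitor Ro 20-1724 present during compound exposure; potency means the concentration at half of the fitted maximal effect; on the % scale 0 is the no-effect control and ±100 the full control effect; nearly all actives have a fitted effect of over 65% in size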
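Cells in G418 medium, seeded 16-24 h, 37C; buffer exchange to DPBS + 1 mM CaCl2, 0.5 mM MgCl2, 0.05% BSA; cpds in DMSO + […] (300 uM stock), 30 min 37C; HTRF cAMP detection.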
ClpP mod = qHTS Assay for Activators of ClpP. ATP-dependent Clp protease proteolytic subunit (Bacillus subtilis (strain 168)), P80244. purified B. subtilis ClpP, FRET peptide cleavage, 20 min. Potency, µM (highest dose often 57.5 µM), for the others: at the highest dose activity change, negative = active. actives 1.9% (n = 340,000); active means well fitted falling curve with a large enough effect; inconclusive means small, poorly fitted or top-dose-only effect; inactive means no such curve, though single readings can be large or run the other way; further: potency means the concentration at half of the fitted maximal effect; the source files actives as falling curves though it sought activators and does not explain the sign; nearly all actives have a fitted effect of over 65% in size
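ClpP 10 microg/mL final, pH 8 Tris/KCl buffer with BSA, glycerol, Tween-20; compound pinned in; FRET-FV substrate; RT 20 min; Ex320/Em430; ΔFRET vs ADEP 5.8 microM, DMSO, no enzyme.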
RXFP1 antag = qHTS Assay for Antagonists of the Relaxin Receptor RXFP1; Relaxin receptor 1 (Homo sapiens), Q9HBX9; HEK293-RXFP1, relaxin-stimulated cAMP HTRF, 30 min; hits give low values; activity change, negative = inhibition, % at 57.5 µM; actives 0.59% (n = 350,000);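 active means activity change of -60% or lower, but not beyond a set lower limit; inconclusive means change between -60% and -40%, or beyond the set limit; inactive means change above -40%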; further: on the % scale 0 is the no-effect control and ±100 the full control effect
Target sequence (Q9HBX9 whole entry, looked up): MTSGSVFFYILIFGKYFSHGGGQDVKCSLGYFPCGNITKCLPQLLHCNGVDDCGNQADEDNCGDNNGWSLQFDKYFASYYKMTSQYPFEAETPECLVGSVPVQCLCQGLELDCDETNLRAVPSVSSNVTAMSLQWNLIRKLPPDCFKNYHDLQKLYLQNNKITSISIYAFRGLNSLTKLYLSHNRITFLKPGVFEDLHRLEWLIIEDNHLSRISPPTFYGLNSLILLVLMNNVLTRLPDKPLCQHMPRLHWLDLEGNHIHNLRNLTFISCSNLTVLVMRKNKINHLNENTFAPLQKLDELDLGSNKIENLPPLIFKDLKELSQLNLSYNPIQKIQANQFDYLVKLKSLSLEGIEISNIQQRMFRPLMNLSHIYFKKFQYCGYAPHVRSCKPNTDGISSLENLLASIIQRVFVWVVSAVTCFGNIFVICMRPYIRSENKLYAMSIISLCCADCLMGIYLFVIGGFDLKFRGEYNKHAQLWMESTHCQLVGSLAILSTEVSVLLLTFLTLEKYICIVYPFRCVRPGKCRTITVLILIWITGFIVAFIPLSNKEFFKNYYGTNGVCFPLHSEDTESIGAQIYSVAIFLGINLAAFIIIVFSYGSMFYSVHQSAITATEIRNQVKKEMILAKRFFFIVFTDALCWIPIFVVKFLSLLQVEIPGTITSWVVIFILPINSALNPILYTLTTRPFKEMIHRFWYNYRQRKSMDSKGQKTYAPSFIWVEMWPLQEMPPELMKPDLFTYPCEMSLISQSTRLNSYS
pAkt inh = HTS Assay for Inhibitors of Akt Phophorylation: Primary Screen | activity change, % for hits at 50 µM | actives 0.32% (n = 360,000) | Neuro2A IGF-stimulated pAkt S473 HTRF, 20 min; hits give low values; in the data active means activity change below about -80%; inconclusive means mostly about -51% to -80%; further: on the % scale 0 is the no-effect control and ±100 the full control effect
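Single-point screen (50 µM final compound) in Neuro2A cells stimulated 20 min with 6 nM IGF at 37 deg C. After lysis, Ser473-phosphorylated Akt read by HTRF (ex 330 nm, em 615/665 nm) as the 665/615 ratio.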
RXFP1 ag = qHTS Assay for Agonists of the Relaxin Receptor RXFP1 | AID 2676, 2010 | HEK293T-RXFP1 cAMP TR-FRET, 30 min; response scale: percent of porcine relaxin response, buffer zero | Potency, µM (top dose mostly 57.5 µM), without a hit: at the top dose activation, most hits filed as activators | Relaxin receptor 1 (Homo sapiens), Q9HBX9 | actives 0.3% (n = 370,000); active means well fitted activation curve with a large enough effect; inconclusive means small, poorly fitted or top-dose-only effect; further: potency means the concentration at half of the fitted maximal effect; on the % scale 0 is the no-effect control and ±100 the full control effect; nearly all actives have a fitted effect of over 60% in size
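cAMP rise read by TR-FRET after 30 min, 37C compound exposure (up to 58 uM) in RXFP1-transfected HEK293 cells with Ro 20174 present. EC50 from Hill-equation fits, with 29 nM porcine relaxin as 100% and buffer as basal.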
* = called active by the depositor; i = inactive; ? = inconclusive; . = no result shown; [ ] = another dose, or the depositor's remark. Most compounds without a hit are left out; they make up all but 2.7% or so of the library.

SMILES	gsp ag	gsp antagonist	ClpP mod	RXFP1 antag	pAkt inh	RXFP1 ag
COc1cc(/C=C(\C#N)c2nc3ccc(C)cc3[nH]2)cc([N+](=O)[O-])c1O	-35%	25µM*	.	-19	i	-3%
Cc1cc(NC(=O)CSc2nc(N)c(NC(=O)c3ccccc3)c(=O)[nH]2)no1	-9%[15.4 µM]	7%	.	-9	i	-5%
CCCn1cc(S(=O)(=O)c2ccccc2)c(=O)c2cc(F)c(N3CCCCC3)cc21	.	.	?	-23	.	0%
CN1CCN(CCCNC(=O)Cn2c(-c3cccs3)cc3ccccc32)CC1	.	.	11µM*	-3	.	-1%
COc1ccc(NC(=O)CCS(=O)(=O)c2nc(-c3cccs3)cc(C(F)(F)F)n2)cc1OC	.	.	17%	?	.	6%
COc1ccccc1CN(C)C(=O)c1cc(-c2cccs2)nc2ccccc12	17%	40µM*	.	-23	i	5%
COc1cc(/C=C2\COC/C(=C\c3cc(OC)c(OC)c(OC)c3)C2=O)cc(OC)c1OC	14%	?	.	-63*	i	14%
CC(=O)Nc1cccc2cc(O)ccc12	-16%	-5%	.	-5	i	.
CCN(c1ccccc1)S(=O)(=O)c1ccc2[nH]cc(C(=O)N3CCOCC3)c(=O)c2c1	11%	7%	32µM*	-18	i	1%
O=C(Nc1ccc([N+](=O)[O-])cc1Cl)c1ccccc1O	.	.	-4%	.	.	.
CCc1nc2c(c(=O)[nH]1)C(CC)(CC)Cc1ccccc1-2	-4%[15.4 µM]	6%	-2%	13	i	3%
Cn1c(=O)c2sccc2n2c(CCCC(=O)NC3CCCCC3)nnc12	.	.	1%	15	.	?
O=C(N/N=C/c1ccc(O)c(Br)c1)c1cc2c(ccc3ccccc32)o1	11%	-15%	-22%	-3	i	0%
CCN(C(=S)Nc1cc(S(=O)(=O)N2CCOCC2)ccc1Cl)c1cccc2ccccc12	?	-1%	11µM*	7	i	0%
Cc1ccnc(NC(=O)c2ccc(NS(=O)(=O)/C=C/c3ccccc3)cc2)c1	-14%	10%	28µM*	-15	i	1%
Cc1cc(C)c2c(CC(=O)Nc3nnc(CC(C)C)s3)coc2c1	.	.	-1%	-2	.	0%
Cc1cc(N2CCOCC2)nc2ccccc12	0%	6%	25µM*	6	i	0%
COc1ccc(N2CCN(C(=O)c3ccccc3NS(=O)(=O)c3ccccc3)CC2)cc1	-39%	-19%	28µM*	-12	i	-1%
O=c1c2cc3c(cc2n(Cc2cccc(F)c2)c(=O)n1Cc1nc(-c2ccccc2)no1)OCO3	.	.	-10%	-8	.	-1%
Cc1ccc(CSc2nc(=O)c3c(C)cc(C)nc3n2C2CC2)cc1	.	.	1%	-62*	.	10%
CC(C)N1CC(O)=C(c2nc3ccccc3c(=O)[nH]2)C1=N	20%	-1%	28µM*	-3	i	3%
Cn1c(=O)cc(SCC(=O)N2CCCC2)c2ccc(Cl)cc21	11µM*	-19%	-26%	28	i	7%
Cc1ccc(CNC(=O)c2ccccc2NS(=O)(=O)c2ccc(Cl)nc2)cc1	10%	-12%	-15%	-4	i	0%
Cc1ccc2nc(SCCCCOc3ccccc3)[nH]c2c1	-4%	40µM*	-1%	-3	i	4%
